The source of these data is PubChem BioAssay.

Values joined by “and” are separate entries in the source; they are usually repeats but may differ in a detail not shown here. Equal entries are not always repeated. Active and inactive are the calls of the source. Unless noted, no rule for the calls is given here.

Assay [1] in a line: P. berghei load reduction in hepatocytes – cell-based, HepG2, luciferase luminescence, HepG2 viability, primary screen (AID 624349; in the data active = parasite load remaining mostly below about 12%, no sharp cut-off; inactive = mostly above about 10%;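 also: 100% = mean of DMSO negative control wells on the same plate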). To be noted: P. berghei liver stage in HepG2, luciferase luminescence, concentration not given here; parasite load remaining: stronger effect = lower value; viability: measured here: HepG2 viability without parasites.
The nature of assay [2]: signal quenchers or enhancers, Cy5 substrate/SSB – biochemical, NIH Clinical Collection, E. coli SSB, artefact control for HCV NS3 helicase inhibitor project (AID 743268). Conditions: Cy5-oligo bound E. coli SSB, fluorescence interference.
Assay [3] has as its system Hepatitis C virus NS3 helicase. Nature of the assay: blockers of NS3h binding to DNA – biochemical, fluorescence polarization, NIH Clinical Collection, primary screen (AID 743270). Conditions: NS3 helicase binding to Cy5-dT15 DNA, stronger effect = higher value, concentration not given here. (In fluorescence polarisation assays a small probe gives low polarisation when free and higher when bound to something large.)

The target of assay [4] is Single-stranded DNA-binding protein (Escherichia coli (strain K12)) (UniProt P0AGE0). Nature of the assay: SSB-ssDNA binding inhibitors – biochemical, fluorescence polarization, NIH Clinical Collection, counter-screen for HCV NS3 helicase inhibitor project (AID 743271; in the data active = inhibition above about 28%). To be noted: E. coli SSB-DNA binding, stronger effect = higher value, concentration not given here.
Assay [5] is described as follows: compounds distorting NS3 helicase fluorescence signal – biochemical, NIH Clinical Collection, artefact control for HCV NS3 helicase inhibitor project (AID 743272).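 Also: HCV NS3 helicase with a Cy5 labelled single stranded DNA probe.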 Conditions: fluorescence interference counterscreen, HCV NS3 helicase assay; stronger effect = lower value. Background: The purpose of a counterscreen is to sort out artefacts and off-target activity.
In assay [6] the test system is Neuropilin-2 / VEGF-C interaction (human). Nature of the assay: small molecules blocking Neuropilin-2/VEGF-C interaction – biochemical, microplate binding format, z-score (AID 743281). To be noted: microplate NRP2/VEGF-C binding assay; stronger effect = lower value.
Assay [7] can be described thus: modulation of C. elegans fzo-1 (AID 1259413).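 Also: fzo-1 mutant C. elegans worms in liquid wells.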 To be noted: C. elegans fzo-1 modulator screen, mean read-out; stronger effect = higher value.
Assay [8] in a line: viability loss with induced miR-34 in A549 – imaging, A549 dox-inducible miR-34, nuclei and caspase counts, primary screen (AID 1347080;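 active = compounds whose cell count with miR-34 switched on is under 0.7 times the count with it off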). Conditions: A549 miR-34 inducible, Hoechst nuclei count, 48 h.
A short description of assay [9]: galactose survival enhancers in mitochondrial complex I cybrids – cell-based, galactose medium, ATP luminescence, primary screen (AID 1645843;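 active = z-score of at least 1.8 in each of two replicates, scored against plate mean and spread of sample wells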;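 also: positive z means more ATP and so rescue of galactose-driven cybrid death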). Conditions: complex I mutant cybrid cells, 72 h, stronger effect = higher value.
Assay [10] concerns F380Y. Nature of the assay: BK channel mutant inhibitors and activators – cell-based, U2OS BacMam, thallium flux, beta subunits, selectivity assay, profiling panel (AID 1259406;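 active = thallium flux through the channel raised or lowered by more than 3 SD from vehicle-only wells, actives on both sides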;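 also: initial slope of Thallos dye fluorescence rise after thallium is added; log ratio against the mean of 0.3% DMSO vehicle wells on the same plate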). Conditions: U2OS BacMam BK variants, at 30 µM.
Assay [11] relates to F380Y/beta1. The assay is described as above. To be noted: U2OS BacMam BK variants, at 30 µM.
Assay [12] concerns F380Y/beta2Delta. The description is as above. Conditions: U2OS BacMam BK variants, at 30 µM.
For assay [13], the system named is F380Y/beta4. Described as above. Conditions: U2OS BacMam BK variants, at 30 µM.
Assay [14] has as its target Calcium-activated potassium channel subunit alpha-1 (Homo sapiens) + Leucine-rich repeat-containing protein 26 (Homo sapiens) (UniProt Q12791+Q2I0M4). The description is as above. To be noted: U2OS BacMam BK variants, F380Y/Slo1WT/gamma1, at 30 µM.
In assay [15] the test system is R275C. Described as above. To be noted: U2OS BacMam BK variants, at 30 µM.
For assay [16], the system named is R275C/beta1. The description is as above. Conditions: U2OS BacMam BK variants, at 30 µM.
Assay [17] concerns R275C/beta2Delta. The description is as above. Conditions: U2OS BacMam BK variants, at 30 µM.
Assay [18] has as its system R275C/beta4. The assay is described as above. To be noted: U2OS BacMam BK variants, at 30 µM.
The subject of assay [19] is R275C/Slo1WT/beta2. Described as above. To be noted: U2OS BacMam BK variants, at 30 µM.
Setting [20] is: measured here: relative caspase fold change +Dox/-Dox.
[21] abbreviates: measured here: total cells with miR-34 induction, stronger effect = lower value.
[22] abbreviates: measured here: total cells without miR-34 induction.

Chain of Calcium-activated potassium channel subunit alpha-1 (Homo sapiens) + Leucine-rich repeat-containing protein 26 (Homo sapiens) (Q2I0M4 whole entry, looked up, one chain of several): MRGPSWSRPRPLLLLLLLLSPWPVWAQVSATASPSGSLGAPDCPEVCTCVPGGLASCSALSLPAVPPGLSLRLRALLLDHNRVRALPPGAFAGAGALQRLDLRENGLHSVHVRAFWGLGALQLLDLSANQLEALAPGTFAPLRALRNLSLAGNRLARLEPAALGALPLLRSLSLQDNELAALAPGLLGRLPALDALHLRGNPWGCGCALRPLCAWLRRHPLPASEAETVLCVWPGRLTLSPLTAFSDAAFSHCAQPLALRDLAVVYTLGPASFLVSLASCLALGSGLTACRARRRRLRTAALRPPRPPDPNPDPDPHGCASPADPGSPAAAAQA

On to `COc1ccc2c(c1)C13CCCC[C@@H]1C(C2)N(C)CC3` (some centres not stated), for which the parasite load remaining in assay [1] is 74.7% (inactive). The same compound had a viability in assay [1] of 74%. For the same compound, the fluorescence ratio was 0.98 (inactive) in assay [2] and 0.92 (inactive) in assay [5]. The inhibition was 0.4% (inactive) in assay [3] and 2.21% (inactive) in assay [4]. Further, in assay [6], the z-score was -0.757 (inactive). Further, the mean signal in [7] was 229 (inactive).
As for `Cc1ncc2n1-c1ccc(Cl)cc1C(c1ccccc1F)=NC2`, the parasite load remaining in assay [1] is 105% (inactive). This compound showed a viability in assay [1] of 73.5%. In addition, the fluorescence ratio in assay [2] was 1.04 (inactive); in [5], 1.02 (inactive). The figures for the inhibition in [3] and in assay [4] were -1.98% (inactive) and -3.18% (inactive), respectively. Moreover, the z-score in assay [6] was -0.669 (inactive); in assay [9] it was 0.59 (inactive). For the same compound, the mean signal in [7] was 220 (inactive). Besides, the values for the fold change in [8] (stronger effect = lower value) and in assay [8] (setting [20]) were 1.08 (inactive) and 1.63, respectively. The results for the cell count in [8] (setting [21]) and in assay [8] (setting [22]) were 6900 and 6400, respectively. Further, the log fold change Tl+ flux in [10] was -0.403 (active); in [11], -0.386 (active); in assay [12], -0.205 (active); in assay [13] it was -0.197 (active); in [14], -0.019 (inactive); in assay [15] it was -0.0381 (inactive). The log fold change Tl+ flux in assay [16] is -0.128 (active); in assay [17], -0.00496 (inactive); in assay [18], 0.138 (active); in [19], 0.000117 (inactive).
As to `c1ccc(Cn2ccnc2)cc1`, the parasite load remaining in [1] was 66.3% (inactive). The viability in assay [1] worked out at 67.7%. The results for the fluorescence ratio in assay [2] and in assay [5] were 0.9 (inactive) and 0.88 (inactive), respectively. Besides, the inhibition in assay [3] was -1.09% (inactive); in [4], 1.97% (inactive). In addition, the z-score is 0.238 (inactive) in assay [6] and 0.075 (inactive) in assay [9]. Further, the mean signal in [7] is 248 (inactive). Also, the results for the fold change in assay [8] (stronger effect = lower value) and in assay [8] (setting [20]) were 1.24 (inactive) and 0.727, respectively. Further, the results for the cell count in assay [8] (setting [21]) and in [8] (setting [22]) were 8900 and 7170, respectively. Further, the log fold change Tl+ flux in assay [10] was 0.0263 (inactive); in assay [11], -0.0465 (inactive); in assay [12] it was -0.0252 (inactive); in [13], -0.0022 (inactive); in assay [14], -0.0094 (inactive); in [15], -0.0227 (inactive). Also, the log fold change Tl+ flux in assay [16] is -0.0133 (inactive); in assay [17], -0.00773 (inactive); in assay [18] it was -0.0192 (inactive); in [19], -0.0321 (inactive).
On to `NC(=NCc1ccc(Cl)cc1)SCCCc1cnc[nH]1`, for which the parasite load remaining in [1] is 42% (inactive). The same compound had a viability in assay [1] of 63.6%. The fluorescence ratio in assay [2] and in assay [5] was 0.97 (inactive) in each case. Also, the inhibition in assay [3] is -2.84% (inactive); in [4] it was 0.39% (inactive). Also, the z-score is -0.336 (inactive) in [6]; -1.21 (inactive) and 0.08 (inactive) in assay [9]. The mean signal in assay [7] was 232 (inactive). Further, the fold change was 0.914 (inactive) in assay [8] (stronger effect = lower value); 0.963 (inactive) in [8] (stronger effect = lower value, cell number ratio, induced over uninduced); 0.654 and 0.836 in assay [8] (setting [20]). For the same compound, the cell count was 8670 and 7970 in assay [8] (setting [21]); 9480 and 8280 in assay [8] (setting [22]).
Regarding `O=C1CCC2(O)[C@H]3Cc4ccc(O)c5c4[C@@]2(CCN3CC2CC2)[C@H]1O5` (some centres not stated), the mean signal in assay [7] was 227 (inactive).
As for `c1cncc(C2CCCN2)c1` (configuration not stated), in [1], the parasite load remaining was 96.8% (inactive). The compound further displayed a viability in [1] of 74.2%. In addition, the fluorescence ratio in [2] is 1.01 (inactive); in assay [5], 0.95 (inactive). Moreover, the inhibition is -1.98% (inactive) in assay [3] and -1.64% (inactive) in [4]. Further, the figures for the z-score in assay [6] and in [9] were -0.685 (inactive) and 0.385 (inactive), respectively. Also, the mean signal in [7] is 296 (inactive). In addition, the fold change in [8] (stronger effect = lower value) is 0.916 (inactive); in assay [8] (setting [20]) it was 2.18. Also, the cell count in assay [8] (setting [21]) worked out at 9590; in assay [8] (setting [22]), 10500.

Usually viability stands for the share of living cells, or the viability signal relative to a control. Broadly, the inhibition is the relative decrease from the control value, in per cent.
